# Experimental data from PubChem BioAssay AID651789 (National Center for Advancing Translational Sciences (NCATS), 2012).
# Records with an inconclusive call do not appear. Calls of active or inactive are those of the source. The call rests on the fitted dose curve; in most records, active means well fitted inhibition curve with a large enough effect; inconclusive means small, poorly fitted or top-dose-only effect; inactive means no such curve, though single readings can be large or run the other way.
# Test: Acumen qHTS Assay for Inhibitors of the mTORC1 Signaling Pathway in WT MEF Cells: Hit Validation; further: nearly all actives have a fitted effect of over 60% in size;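 on activity change, negative = inhibition: percent of cells above a cutoff set by 7.5 nM rapamycin treated wells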
# Details: Acumen imaging; series mostly up to 37.3 µM; activity change, negative = inhibition: at the top concentration
# Description: The mammalian target of rapamycin (mTOR) is an intracellular serine/threonine kinase Aberrant regulation of mTOR signaling plays a causative role in a number of human diseases, including cancer, benign tumors such as lymphangioleiomyomatosis (LAM) and Tuberous Sclerosis Complex (TSC), and metabolic diseases such as diabetes and obesity. This project aims to identify inhibitors of ribosomal protein S6 (rpS6) phosphorylation. The phosphorylation of rpS6 is a key event downstream of mTOR activation. The assay uses a phospho-specific antibody of phospho-rpS6 to detect inhibitors of mTOR activation. Mutations in the Tsc1 and Tsc2 genes are the underlying genetic lesions responsible for TSC, causing constitutive activation of the mTORC1 pathway and leading to profound effects on cell metabolism. Aberrant metabolism in cancer has recently received significant attention as a target to develop therapeutic agents in the treatment of cancer.1 As Tsc2-/- cells have lost the ability to respond to energy and growth factor deprivation, these cells are unable to properly down regulate cellular biosynthetic processes in response to metabolic stress, and are thus extremely sensitive to glucose deprivation-induced death.2 A central goal of this project is to explore the unique cell survival and metabolic properties of cells with Tsc1 or Tsc2 by screening for compounds that selectively target the Tsc2-/- MEFs by screening both Tsc2-/- and WT MEF cell lines. We hope to better understand these aspects of TSC physiology in order to exploit them for therapeutic benefit.
# NIH Molecular Libraries Probe Production Centers Network [MLPCN]
# NIH Chemical Genomics Center [NCGC]
# Assay Submitter (PI): Blenis, John; Harvard University
# For quantitative high throughput analysis of mTORC1 signaling, we developed a cell-based assay for immuno-fluorescence based detection of rpS6 phosphorylation on the Acumen Explorer that will be used a platform for the primary small molecule screen. Mouse embryonic fibroblasts (MEFs) are cultured in 1536-well plates using DMEM + 10% FBS. Twenty-four hrs after plating, test compounds (solubilized in DMSO) are delivered and incubated with the cells for 24 hrs at 37 degree Celsius. Following the incubation, media with compound is aspirated and the cells are fixed in 4% paraformaldehyde (PFA) containing PBS + 0.2% TX-100. Next, PFA is aspirated, cells are washed two times with PBS plus 0.2% TX-100 and the cells are blocked for 1 hr at room temperature (blocking buffer: LiCOR Blocking Buffer plus 0.2% TX-100). This is followed by aspiration and staining with Alexa-488 conjugated-phospho-rpS6 Ser235/236 antibody for 2 hours at room temperature (Cell Signaling Technology # 4803, 1:50 dilution in blocking buffer). Cells are washed two times with PBS plus 0.2% TX-100, and stained with 10 uM propidium iodide (PI) for 20-25 minutes for cell number measurement (1:500 dilution of Hoescht staining is also added for IN Cell imaging). The plates are scanned on the Acumen Explorer laser scanning instrument (TTP Labtech) using the 488nm laser for simultaneous excitation of the Alexa-488 and PI. […] Fluorescence emission from the PI stain is selected using a 575-640 nm band pass filter. The normalized phospho-S6 staining is calculated as the ratio of the integrated Alexa 488 intensity divided by the integrated PI intensity for the single concentration rapamycin control (7.5 nM) and DMSO columns. […] Inhibition of the pathway is defined based on the normalized phospho-S6 intensity in rapamycin treated cells. Active cells are defined as those with a normalized phospho-S6 staining above this threshold, and each treatment is reported as the % positive cells in the well, where thresholds are defined by selecting wells with the highest and lowest signal and differentiating between the % non-active and % active populations. In addition to the pathway specific phospho-S6 endpoint, the number of PI stained cells from the Acumen is recorded as a measure of cell viability. […]
# Potency means the concentration at half of the fitted maximal effect.
SMILES,"activity change, negative = inhibition",Potency
CN1CCN(C2(CNC(=O)c3ccc(C(C)(C)C)cc3)CCCCC2)CC1,10.1% (inactive),–
COc1cc(C(=O)NC(c2ccccc2Cl)c2cc(Cl)c3cccnc3c2O)cc(OC)c1OC (stereo not given),-10.6% (inactive),–
COc1ccc(S(=O)(=O)NCCc2sc3nc(-c4ccc(C)cc4)nn3c2C)cc1F,-14% (inactive),–
CCOc1cc(C2CC(=O)Nc3cc4c(cc32)OCCO4)ccc1O (stereo not given),28.2% (inactive),–
CC(C)c1ccc(NS(=O)(=O)c2ccc3nc(-c4ccccc4)[nH]c3c2)cc1,6.87% (inactive),–
O=C(Nc1ccc2nc(SCC(=O)N3CCCc4ccccc43)sc2c1)c1ccccc1F,-24.5% (inactive),–
Cc1nn(CC(=O)NCc2ccccc2Cl)c(=O)c2cccn12,-4.58% (inactive),–
O=C(COc1ccc(F)cc1)Nc1ccc(Cl)c(-c2nc3ccccc3[nH]2)c1,8.46% (inactive),–
COc1ccccc1C(=O)Nc1ccc2nc(N3CCC(C)CC3)cc(C)c2c1,-30% (inactive),–
Cc1cc(C)c(NC(=O)C2CCN(c3nc4ccccc4n4cccc34)CC2)c(C)c1,-22.3% (inactive),–
O=C(NCc1ccc(F)cc1)c1ccc2c(Cl)c3c(nc2c1)CCCC3,29.6% (inactive),–
COc1ccc(OCC(=O)Nc2ccc3nn(-c4ccc(OC)cc4)nc3c2)cc1,34.3% (inactive),–
CC(C)N(C(=O)CSc1nc2ccc(Cl)cc2[nH]1)c1ccccc1,-24% (inactive),–
CCc1ccc(NC(=O)Cn2nc(C(F)(F)F)c3c2CCCC3)cc1,-2.61% (inactive),–
O=C(NCCc1ccc(Cl)cc1)C(=O)NCC(c1cccs1)S(=O)(=O)c1cccs1 (stereo not given),-8.83% (inactive),–
O=S(=O)(c1cccc2cnccc12)N1CCCNCC1,-22.7% (inactive),–
COc1cccc(-n2c(-c3ccc(C)cc3)cc3c2CC(C)(C)CC3=O)c1,-25.8% (inactive),–
Cc1cccc(Nc2nnc(-c3ccc(C)c(S(=O)(=O)N4CCN(C)CC4)c3)c3ccccc23)c1,46.8% (inactive),–
Cc1nn(CC(=O)N2CCN(c3ccccc3F)CC2)c(=O)c2cccn12,26.1% (inactive),–
CCOC(=O)c1c(NC(=O)c2cc(CC)on2)sc(C(C)=O)c1C,13.1% (inactive),–

SMILES,"activity change, negative = inhibition",Potency
c1ccc(N2CCN(c3ncnc4[nH]ncc34)CC2)cc1,-11.7% (inactive),–
CC(CNC(=O)c1ccc(Nc2nc3ccccc3n3nnnc23)cc1)c1ccccc1 (stereo not given),65.1% (inactive),–
Cn1ccc2c(OCC(=O)Nc3ccc(OC(F)(F)F)cc3)cccc2c1=O,-25.8% (inactive),–
O=C(CCOc1ccccc1)N(Cc1cccnc1)c1nc2c(F)cccc2s1,–,13.1 µM (active)
O=C(Cn1c(=O)c2cccn2c2ccccc21)NCc1ccccc1F,18.4% (inactive),–
Cc1ccc(C)c(NC(=O)c2nc(S(=O)(=O)Cc3ccc(F)cc3)ncc2Cl)c1,–,2.33 µM (active)
COC(=O)c1c(C)oc2ccc(N(C(=O)c3ccncc3)S(=O)(=O)c3ccc(OC)cc3)cc12,–,4.14 µM (active)
Cc1noc(/C=C/N(C)C)c1S(=O)(=O)N1CCCC(C(=O)Nc2ccc(F)cc2F)C1 (stereo not given),–,1.85 µM (active)
CCOc1ccc(NC(=O)c2sc3nc4c(cc3c2N)CCCCCC4)cc1,-9.68% (inactive),–
CCc1ccc(C(=O)CC2(O)C(=O)N(CCc3ccccc3)c3ccc(Cl)cc32)cc1 (stereo not given),-18.7% (inactive),–
CCS(=O)(=O)c1ncc(Cl)c(C(=O)Nc2ccc(S(=O)(=O)N(C)c3ccccc3)cc2)n1,–,0.927 µM (active)
CCc1ccc(-c2nc(CSCC(=O)NCc3ccc(C)cc3)c(C)o2)cc1,34.2% (inactive),–
Cc1cc(NCc2ccc(Cl)cc2)n2cnnc2n1,-27.1% (inactive),–
O=C(CC(NCc1cccnc1)C(=O)O)Nc1ccc(O)cc1 (stereo not given),42% (inactive),–
CCOC(=O)c1c(NC(=O)c2ccc(S(=O)(=O)N(C)C)cc2)sc2c1CCN(C)C2,-11.3% (inactive),–
Cc1ccc(C(C)C)c(OCC(=O)Nc2cc(-c3nc4ccccc4[nH]3)ccc2C)c1,-2.29% (inactive),–
CCOc1cc(-c2nnc(SCC(=O)NCc3ccccc3)nc2-c2ccc(OC)c(OCC)c2)ccc1OC,–,0.927 µM (active)
COc1ccc(CCCc2nnc(SCC(=O)Nc3ccc(OC)cc3)o2)cc1,9.53% (inactive),–
CCOc1ccc(S(=O)(=O)N(C(=O)c2ccncc2)c2ccc3oc(C)c(C(=O)OC)c3c2)cc1,–,14.7 µM (active)
CN(C)c1ccc(Nc2nc3ccccc3n3nnnc23)cc1,46.5% (inactive),–
